Consider 40 compounds from PubChem BioAssay (NCI).

Compounds without any hit were thinned out: in the full panel of roughly 79,000, 15% have a hit. A number with no mark means an inactive call. Calls of active or inactive are those of the source. No stated cut-off is given here; in the data, active means growth inhibition above about 70%; inactive means the rest.

One assay is described as follows: NCI Yeast Anticancer Drug Screen. Data for the mec2-1 strain (AID 157). The note with it: S. cerevisiae mec2-1 strain, at 50.0 µM (retest, dose inferred, filed as 5.0), active compounds read high. An outline of the steps: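 Mutant yeast (mec2-1) grown with compound; growth inhibition relative to vehicle control reported.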
Regarding `CCOC(=O)CNC(=O)C1C2c3ccccc3C(c3ccccc32)C1C(=O)O` (stereo not given), the growth inhibition was 40%.

For the compound `O=[N+]([O-])c1ccc(NP(=S)(Nc2ccc([N+](=O)[O-])cc2)c2ccccc2)cc1`, the growth inhibition was 94% (active).

`O=P(c1ccccc1)(c1ccccc1)c1ccccc1.[Cl][Sn]([c]1ccccc1)([c]1ccccc1)[c]1ccccc1`: the growth inhibition was 98% (active).

Turning to `CC(C)(C)OOC(=O)/C=C\C(=O)OOC(C)(C)C`, the growth inhibition was -1%.

For the compound `Cc1cc2c(cc1O)C(C)(C)CCC2(C)C`, the growth inhibition was 77% (active).

`N#CC(C#N)=Cc1ccc(Cl)o1`: the growth inhibition is 47%.

As for `COc1c(Br)cc(/C=C/[N+](=O)[O-])cc1Br`, the growth inhibition was 99% (active).

For the compound `[O]=[Sb]([OH])([OH])[c]1ccc(NC2OC(CO)C(O)C(O)C2O)cc1` (stereo not given), the growth inhibition is -2%.

Turning to `NC(=S)C1=C(N)Oc2c(c(=O)oc3ccccc23)C1c1ccc(Br)cc1` (stereo not given), the growth inhibition is 73% (active).

For the compound `COS(=O)(=O)c1ccccc1`, the growth inhibition is -2%.

Turning to `O=[N+]([O-])c1cc[n+]([O-])c2ccccc12`, the growth inhibition was 99% (active).

Turning to `O=C(c1ccccc1)c1c(CC(O)c2cccnc2)n(C(=O)c2ccccc2)c2ccccc12` (stereo not given), the growth inhibition was 96% (active).

For `Nc1nc2ncnc(N)c2nc1-c1ccc(N(CCCl)CCCl)cc1`, the growth inhibition is 38%.

Regarding `O=C1c2ccccc2CCC1Br` (stereo not given), the growth inhibition is 99% (active).

Regarding `CC1CCCC[N-]1.CC1CCCC[N-]1.N#C[S-].N#C[S-].[Cd]` (stereo not given), the growth inhibition was 52%.

With `CCOP(=O)(OCC)/C(C#N)=C/c1ccc(Br)cc1`, the growth inhibition was 97% (active).

With `CN(CCCl)Cc1ccc(OCc2ccccc2)c(OCc2ccccc2)c1`, the growth inhibition is 99% (active).

In the case of `O=C(O)c1cccc2cccc(C(=O)O)c12.[Hg]`, the growth inhibition is 100% (active).

For the compound `S=c1[nH]c2ccccc2s1.[Pb]`, the growth inhibition is 6%.

Consider `COc1ccc([As](O[As](c2ccc(OC)cc2)c2ccc(OC)cc2)c2ccc(OC)cc2)cc1`, for which the growth inhibition was 100% (active).

For the compound `CC1=C/C(=C2/N=C(N(C)C)SS2)C(C)=N1`, the growth inhibition was 48%.

As to `CN1C2CCC1c1c([nH]c3ccccc13)C2` (stereo not given), the growth inhibition was -3%.

Turning to `C[CH2][Sn]([Br])([CH2]C)[c]1ccccc1CN(C)C`, the growth inhibition is 69%.

On to `O=C(CCl)Nc1ccc(Cl)cc1`, for which the growth inhibition was 29%.

On to `ClC1CCCCC1[Se](Cl)(Cl)C1CCCCC1Cl` (stereo not given), for which the growth inhibition is 100% (active).

Turning to `Cc1cc(C(C)(C)c2ccc(O)c(C)c2)ccc1O`, the growth inhibition is 99% (active).

With `O=[N+]([O-])O.[In]`, the growth inhibition is 53%.

Turning to `[pH]1p2[pH]p3p1p3[pH]2.c1cc[c]([Ge]([c]2ccccc2)[c]2ccccc2)cc1.c1cc[c]([Ge]([c]2ccccc2)[c]2ccccc2)cc1.c1cc[c]([Ge]([c]2ccccc2)[c]2ccccc2)cc1`, the growth inhibition was 74% (active).

As for `C1=CC2CCC[N-]C2N1.C1=CC2CCC[N-]C2N1.[I][Pt+2][I]` (stereo not given), the growth inhibition is 99% (active).

For the compound `O=[N+]([O-])/C=C/c1cccc(F)c1`, the growth inhibition was 99% (active).

For the compound `O=[N+]([O-])c1ccc(CS(=O)(=O)C(Cl)(Cl)Cl)o1`, the growth inhibition was 100% (active).

Consider `CC(=O)[O][Hg][c]1ccc(N)[c]([Hg][O]C(C)=O)c1`, for which the growth inhibition is 99% (active).

Regarding `CNP(=O)(Oc1cc(Cl)c(Cl)cc1Cl)N1CCN(c2ccccc2)CC1` (stereo not given), the growth inhibition is 48%.

Take `Cc1ccc2c(c1)N(CCN(CCCl)CCCl)c1c(ccc3ccccc13)S2`: the growth inhibition is 87% (active).

For the compound `CC1(C(=O)O)CCCC2(C)c3cc(O)ccc3CCC12` (stereo not given), the growth inhibition was 86% (active).

For the compound `C#CC(O)(CC)CC`, the growth inhibition is -4%.

Regarding `CC1CC[N-]C(C)C1.CN(C)C=O.[Cl][Pt][Cl]` (stereo not given), the growth inhibition was 100% (active).

As for `CN1CCN(c2ccc3nc(-c4ccc5nc(-c6ccc(N(C)CCCl)cc6)[nH]c5c4)[nH]c3c2)CC1`, the growth inhibition is 99% (active).

As to `CC(=O)NNc1ccccc1`, the growth inhibition is 52%.

Turning to `CC(C)[S-].CC(C)[S-].[Pt+2].c1ccc([PH+](c2ccccc2)c2ccccc2)cc1.c1ccc([PH+](c2ccccc2)c2ccccc2)cc1`, the growth inhibition is 97% (active).

The assay is the same for the next values; noted with them: S. cerevisiae mec2-1 strain, at 50.0 µM, active compounds read high.
With `CCOC(=O)CNC(=O)C1C2c3ccccc3C(c3ccccc32)C1C(=O)O` (stereo not given), the growth inhibition is 95.4% (active).

`O=[N+]([O-])c1ccc(NP(=S)(Nc2ccc([N+](=O)[O-])cc2)c2ccccc2)cc1`: the growth inhibition is 95.6% (active).

With `O=P(c1ccccc1)(c1ccccc1)c1ccccc1.[Cl][Sn]([c]1ccccc1)([c]1ccccc1)[c]1ccccc1`, the growth inhibition was 99.7% (active).

Turning to `CC(C)(C)OOC(=O)/C=C\C(=O)OOC(C)(C)C`, the growth inhibition was -15.1%.

Consider `Cc1cc2c(cc1O)C(C)(C)CCC2(C)C`, for which the growth inhibition was 97.2% (active).

For `N#CC(C#N)=Cc1ccc(Cl)o1`, the growth inhibition was 50%.

On to `COc1c(Br)cc(/C=C/[N+](=O)[O-])cc1Br`, for which the growth inhibition was 91.6% (active).

Turning to `[O]=[Sb]([OH])([OH])[c]1ccc(NC2OC(CO)C(O)C(O)C2O)cc1` (stereo not given), the growth inhibition was 5.65%.

Take `NC(=S)C1=C(N)Oc2c(c(=O)oc3ccccc23)C1c1ccc(Br)cc1` (stereo not given): the growth inhibition is 53.7%.

With `COS(=O)(=O)c1ccccc1`, the growth inhibition is -2.4%.

With `O=[N+]([O-])c1cc[n+]([O-])c2ccccc12`, the growth inhibition is 53.9%.

In the case of `O=C(c1ccccc1)c1c(CC(O)c2cccnc2)n(C(=O)c2ccccc2)c2ccccc12` (stereo not given), the growth inhibition is 89.2% (active).

With `Nc1nc2ncnc(N)c2nc1-c1ccc(N(CCCl)CCCl)cc1`, the growth inhibition is 46%.

On to `O=C1c2ccccc2CCC1Br` (stereo not given), for which the growth inhibition is 99.1% (active).

On to `CC1CCCC[N-]1.CC1CCCC[N-]1.N#C[S-].N#C[S-].[Cd]` (stereo not given), for which the growth inhibition was 66.7%.

Turning to `CCOP(=O)(OCC)/C(C#N)=C/c1ccc(Br)cc1`, the growth inhibition was 94% (active).

With `CN(CCCl)Cc1ccc(OCc2ccccc2)c(OCc2ccccc2)c1`, the growth inhibition was 99.6% (active).

Turning to `O=C(O)c1cccc2cccc(C(=O)O)c12.[Hg]`, the growth inhibition is 99.5% (active).

`S=c1[nH]c2ccccc2s1.[Pb]`: the growth inhibition is 94.8% (active).

Consider `COc1ccc([As](O[As](c2ccc(OC)cc2)c2ccc(OC)cc2)c2ccc(OC)cc2)cc1`, for which the growth inhibition was 99.6% (active).

Take `CC1=C/C(=C2/N=C(N(C)C)SS2)C(C)=N1`: the growth inhibition was -0.9%.

As to `CN1C2CCC1c1c([nH]c3ccccc13)C2` (stereo not given), the growth inhibition was 18.5%.

As for `C[CH2][Sn]([Br])([CH2]C)[c]1ccccc1CN(C)C`, the growth inhibition was 65.5%.

`O=C(CCl)Nc1ccc(Cl)cc1`: the growth inhibition was 59.5%.

`ClC1CCCCC1[Se](Cl)(Cl)C1CCCCC1Cl` (stereo not given): the growth inhibition is 98.7% (active).

`Cc1cc(C(C)(C)c2ccc(O)c(C)c2)ccc1O`: the growth inhibition was 99.4% (active).

Regarding `O=[N+]([O-])O.[In]`, the growth inhibition is 44.2%.

Turning to `[pH]1p2[pH]p3p1p3[pH]2.c1cc[c]([Ge]([c]2ccccc2)[c]2ccccc2)cc1.c1cc[c]([Ge]([c]2ccccc2)[c]2ccccc2)cc1.c1cc[c]([Ge]([c]2ccccc2)[c]2ccccc2)cc1`, the growth inhibition was 59.3%.

Consider `C1=CC2CCC[N-]C2N1.C1=CC2CCC[N-]C2N1.[I][Pt+2][I]` (stereo not given), for which the growth inhibition was 99.5% (active).

For `O=[N+]([O-])/C=C/c1cccc(F)c1`, the growth inhibition was 99.7% (active).

Consider `O=[N+]([O-])c1ccc(CS(=O)(=O)C(Cl)(Cl)Cl)o1`, for which the growth inhibition was 98.5% (active).

Regarding `CC(=O)[O][Hg][c]1ccc(N)[c]([Hg][O]C(C)=O)c1`, the growth inhibition is 99.5% (active).

Consider `CNP(=O)(Oc1cc(Cl)c(Cl)cc1Cl)N1CCN(c2ccccc2)CC1` (stereo not given), for which the growth inhibition was 98% (active).

As for `Cc1ccc2c(c1)N(CCN(CCCl)CCCl)c1c(ccc3ccccc13)S2`, the growth inhibition was 67.2%.

`CC1(C(=O)O)CCCC2(C)c3cc(O)ccc3CCC12` (stereo not given): the growth inhibition is 13%.

On to `C#CC(O)(CC)CC`, for which the growth inhibition is 13.4%.

Consider `CC1CC[N-]C(C)C1.CN(C)C=O.[Cl][Pt][Cl]` (stereo not given), for which the growth inhibition is 92.2% (active).

Take `CN1CCN(c2ccc3nc(-c4ccc5nc(-c6ccc(N(C)CCCl)cc6)[nH]c5c4)[nH]c3c2)CC1`: the growth inhibition was 98.8% (active).

With `CC(=O)NNc1ccccc1`, the growth inhibition is 66.2%.

Turning to `CC(C)[S-].CC(C)[S-].[Pt+2].c1ccc([PH+](c2ccccc2)c2ccccc2)cc1.c1ccc([PH+](c2ccccc2)c2ccccc2)cc1`, the growth inhibition was 90.3% (active).
